Entries with a potency or affinity are not part of this list. Activity calls are given as the source filed them.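 Rule for the calls: active = every repeat test judged active, meaning a falling signal with potency within twice the top valid dose; inconclusive = repeat tests disagree on the call; inactive = every repeat test inactive, including signal moving upward.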
What follows are compounds tested against Cyclin-dependent kinase 2 (Homo sapiens) (UniProt P24941) (assay: CDK2 kinase inhibitors, off-target check, dose response, selectivity assay for Dyrk1A inhibitor project, biochemical, cherry-picked samples (AID 602127)). Conditions: CDK2/cyclin A kinase, ADP-Glo luminescence, 60 min; series mostly up to 10 µM.

outcome, inactive:
Cc1c(-c2ccnc(NCc3ccc(Cl)cc3)n2)sc(=O)n1C
Clc1ccc(CNc2ncncc2-c2ccc3c(c2)OCO3)cc1
Brc1cc(Br)cc(CNc2nccc(-c3ccc4c(c3)OCO4)n2)c1
Clc1ccc(CNc2nccc(-c3ccc4c(c3)OCCO4)n2)cc1Cl
O=C(Nc1nc2ccc(Cl)cc2s1)C1CCCO1 (stereo not given)
Clc1ccc(CNc2nccc(-c3ccc4cn[nH]c4c3)n2)cc1Cl
O=C(Nc1nc2c(s1)CCCC2)c1ccc(N2C(=O)CCC2=O)cc1
c1nc(NCC2CCCC2)c2cc(-c3ccc4c(c3)OCO4)ccc2n1
CCN1CCN(Cc2ccc(NC(=O)c3ccc(C)c(/C=C/c4cnc(Nc5cc(N6CCNCC6)nc(C)n5)cn4)c3)cc2C(F)(F)F)CC1
COc1ccc(C(=O)c2sc(Nc3ccccc3F)nc2N)cc1
COc1ccc2c(Cl)c(C(=O)NCc3ccco3)sc2c1
O=[N+]([O-])c1cc(Nc2nccc(-c3ccc4c(c3)OCO4)n2)cc(C(F)(F)F)c1
COc1ccc(-c2[nH]ncc2-c2ccc3c(c2)OCCO3)c(O)c1
Cc1ccsc1CNc1ncnc2ccc(-c3ccc4c(c3)OCO4)cc12
Cc1nc(NC(=O)c2ccccc2)sc1-c1csc(N)n1
Brc1ccc(CNc2nccc(-c3ccc4c(c3)OCO4)n2)cc1Br
Clc1ccc(Nc2nccc(-c3ccc4c(c3)OCO4)n2)cc1
Cc1nc(NC(=O)c2ccccc2)sc1-c1csc(NCc2ccco2)n1
Clc1ccc(CNc2nccc(-c3ccc4c(c3)OCO4)n2)cc1Cl
Cc1noc(NS(=O)(=O)c2ccc(NC(=O)c3oc4ccc(F)cc4c3C)cc2)c1C
Clc1ccccc1-c1ccc2ncnc(NCc3ccc4c(c3)OCO4)c2c1
c1cncc(-c2nc(NCc3ccco3)c3ccccc3n2)c1
Clc1ccc(CNc2cc(-c3ccc4c(c3)OCO4)ncn2)cc1
N#CCSc1nc(Nc2ccc3c(c2)OCO3)c2ccccc2n1
Clc1cc(Cl)cc(CNc2cc(-c3ccc4c(c3)OCO4)ncn2)c1
COc1cccc(Nc2ncnc3ccccc23)c1
c1cc(-c2ccc3c(c2)OCO3)nc(Nc2ccc3c(c2)OCO3)n1
Cc1noc(CN(C)c2ncnc3ccc(-c4ccc5c(c4)OCO5)cc23)n1
COc1cccc(NC(=O)Nc2ccc3c(c2)N(C)C(=O)CS3)c1
Cc1nc(CN(C)c2ncnc3ccc(-c4ccc5c(c4)OCO5)cc23)cs1

— PubChem BioAssay AID602127 (Broad Institute, 2011)
